This passage reports B-score results from PubChem BioAssay AID2550 (Johns Hopkins Ion Channel Center, 2010).

In all, about 310,000 compounds went through this assay and about 380 (0.12%) were called active. This is one part of a sample in which actives are shown more often than they occur.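 How the source made its calls: active means B-score of the integrated fluorescence ratio above library mean plus 3 SD, and starting fluorescence ratio within library mean plus 5 SD; inactive means the rest.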

In this assay the target is Short transient receptor potential channel 6 (Mus musculus) (UniProt Q61143). The assay is described as follows: small molecules opening TRPC6 cation channel – cell-based, HEK293, membrane potential dye, primary screen (AID 2550).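 Further: higher score means more depolarization so channel activation.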 Particulars: HEK293-TRPC6 membrane potential dye fluorescence, at 10 µM; active compounds read high.
Sequence of Short transient receptor potential channel 6 (Mus musculus) (Q61143 whole entry, looked up): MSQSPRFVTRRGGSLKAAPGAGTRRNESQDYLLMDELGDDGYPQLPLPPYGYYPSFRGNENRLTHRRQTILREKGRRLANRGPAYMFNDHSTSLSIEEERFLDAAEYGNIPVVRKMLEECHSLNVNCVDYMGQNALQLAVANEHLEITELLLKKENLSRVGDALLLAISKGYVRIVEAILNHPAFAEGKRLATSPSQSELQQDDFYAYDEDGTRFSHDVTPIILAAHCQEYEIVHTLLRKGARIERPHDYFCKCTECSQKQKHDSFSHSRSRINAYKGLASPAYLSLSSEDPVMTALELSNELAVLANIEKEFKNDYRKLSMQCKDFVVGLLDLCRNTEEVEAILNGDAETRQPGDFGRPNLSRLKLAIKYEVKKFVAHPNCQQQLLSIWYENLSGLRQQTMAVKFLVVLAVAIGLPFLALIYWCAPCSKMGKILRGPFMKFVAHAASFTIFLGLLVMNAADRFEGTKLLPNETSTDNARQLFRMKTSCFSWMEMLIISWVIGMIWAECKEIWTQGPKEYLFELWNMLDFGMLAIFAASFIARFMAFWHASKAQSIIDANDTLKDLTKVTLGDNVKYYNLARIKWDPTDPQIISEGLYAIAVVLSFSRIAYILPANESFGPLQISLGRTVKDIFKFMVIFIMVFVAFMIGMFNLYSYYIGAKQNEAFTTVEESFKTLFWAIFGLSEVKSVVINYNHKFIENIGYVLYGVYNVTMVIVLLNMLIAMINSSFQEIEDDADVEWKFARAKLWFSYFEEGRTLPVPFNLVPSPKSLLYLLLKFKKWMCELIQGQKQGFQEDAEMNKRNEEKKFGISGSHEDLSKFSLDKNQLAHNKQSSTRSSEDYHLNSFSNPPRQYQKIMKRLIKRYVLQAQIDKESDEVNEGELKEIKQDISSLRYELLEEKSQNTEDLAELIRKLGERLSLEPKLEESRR
For `CCOCCCNCc1ccc(OCc2ccc(F)cc2)c(OC)c1`, the B-score entry was “inactive”.
Under `CCn1ccnc1CNC(=O)CC1C(=O)NCCN1Cc1ccc(F)cc1Cl` (configuration not stated) stands “inactive”; under `O=[N+]([O-])c1cc(Cl)cc(/C=N/NC(=S)Nc2cc(S(=O)(=O)N3CCOCC3)ccc2Cl)c1O`, “inactive”; under `CCOC(=O)Cn1c(=O)oc2cc(S(=O)(=O)N(C)Cc3ccco3)ccc21`, “inactive”.
For the compound `CCn1cc(C(=O)NCCO)c(=O)c2cc(F)c(N3CCN(C)CC3)cc21`, the B-score result is “inactive”.
As to `Cc1cccc(N2CCN(C(c3ccc(N(C)C)cc3)c3nnnn3C(C)(C)C)CC2)c1C` (configuration not stated), the B-score entry is “inactive”.
The same measure for `CCOC(=O)c1sc2nc(C)[nH]c(=O)c2c1C`: “inactive”.
On to `O=S(=O)(c1cccc2nonc12)N1CCN(c2cccc(Cl)c2)CC1`, for which the B-score result was “inactive”.
Under `COC(=O)c1ccc(NC(=O)CSc2nnc(-c3ccncc3)n2C)cc1` stands 12.9 (active).
On to `COc1ccc(NC(=O)CS(=O)(=O)c2ccccc2)cc1`, for which the B-score result was “inactive”.
For `CCc1ccc2nc(Nc3ncc(C(C)=O)c(C)n3)nc(C)c2c1`, the B-score entry was “inactive”.
Under `CC(=O)N(Cc1cccs1)C1CCOC(C)(C)C1` (configuration not stated) stands “inactive”; under `Cc1cccc(NC(=O)C(C)N2C(=O)C3C4CC(C(Br)C4Br)C3C2=O)c1` (configuration not stated), “inactive”; under `Cc1cc(Nc2ccc(C(=O)N3CCCCC3)cc2)c2cccc(C)c2n1`, “inactive”.
Turning to `CCn1cc(/C=C2/SC(=S)NC2=O)c(C)n1`, the B-score entry is “inactive”.
Regarding `CCOC(=O)CSC1=N/C(=C/c2ccc(-n3cncn3)cc2)C(=O)N1C(C)=O`, the B-score entry is “inactive”.
Under `Cc1ccc(Cl)cc1N1CCN(C(=O)c2cccc3c(=O)c(C)c(-c4ccccc4)oc23)CC1` stands “inactive”; under `Cc1ccc(S(=O)(=O)/N=C(\CN2CCOCC2)N2CCOCC2)cc1`, “inactive”.
Turning to `O=c1[nH]oc(O)c1-c1ncc(C(F)(F)F)cc1Cl`, the B-score entry was “inactive”.
The same measure for `CC(NCc1ccccc1OC1CCCC1)c1ccccc1` (configuration not stated): 14.5 (active); for `COCCNC(=O)/C(C#N)=C/c1nc(N(C)C)n(-c2ccc(F)cc2)c1Cl`: “inactive”.
In the case of `Nc1c(C(=O)c2cccs2)sc2nsc(SCCN3CCCCC3)c12`, the B-score was 19.2 (active).
On to `Cc1sc(NC(=O)C2C3CCC(O3)C2C(=O)O)c(C(=O)OC(C)C)c1-c1ccc(Cl)cc1` (configuration not stated), for which the B-score entry was “inactive”.
For the compound `COc1cccc(C2c3[nH]c4ccccc4c3CCN2Cc2cccc(C)n2)c1` (configuration not stated), the B-score entry was “inactive”.
Turning to `OCc1nc(CO)n(Cc2ccccc2)n1`, the B-score entry is “inactive”.
Regarding `CC(C)(C)NCc1cc(Br)ccc1OC1CCCC1`, the B-score result was “inactive”.
`O=C(O)CC(Cn1cnnn1)c1ccccc1` (configuration not stated): the B-score result is “inactive”.
As for `CCOc1ccc(S(=O)(=O)N2CCC(C(=O)NCc3ccccn3)CC2)cc1Cl`, the B-score result is “inactive”.
Regarding `CCCCNC(=O)N1CCN(S(C)(=O)=O)CC1`, the B-score entry was “inactive”.
Under `CCOc1ccc(NC(=O)CN(C)CC(=O)Nc2cccc(Cl)c2C)cc1OCC` stands “inactive”; under `CC1=C(N2CCN(c3ncccn3)CC2)CCC1=O`, “inactive”.
Under `COc1ccc(-c2nnc(NC(=O)CS(=O)(=O)c3ccc(Cl)cc3)o2)c(OC)c1` stands 13.4 (active).
In the case of `N#C/C(=C/c1ccc(N2CCCCC2)o1)C(=O)NCCc1c[nH]c2ccccc12`, the B-score is 33.2 (active).
Regarding `O=C(N/N=C/c1ccc(Cl)c(Cl)c1)c1ccc2nc[nH]c2c1`, the B-score result is “inactive”.
As to `CCOC(=O)N1CCN(C(=O)CSc2nc(=O)n3cccc(C)c3n2)CC1`, the B-score result was “inactive”.
Consider `COc1ccc2oc(C(=O)NCC(Cc3ccccc3)N(C)C)c(C)c2c1` (configuration not stated), for which the B-score result is “inactive”.
With `CC(=O)c1cc2c(cc1NC(=O)CN1CCCCCC1)OCO2`, the B-score result is “inactive”.
With `CCOCCN(C=O)c1cccc(OC)c1`, the B-score entry is “inactive”.
For the compound `CCC(c1nnc(SCC(=O)NNC(=O)c2ccccc2)n1Cc1ccccc1)N(C)C` (configuration not stated), the B-score entry is “inactive”.
As for `CN1CCN(/N=C/c2ccc(C#N)cc2)CC1`, the B-score entry was “inactive”.
On to `O=C(NC1CCCCC1)C1CC(=O)N(CCc2ccccc2)C1` (configuration not stated), for which the B-score entry is “inactive”.
In the case of `O=C(O)CCn1c(SCc2cc(=O)n3ccccc3n2)nc2ccsc2c1=O`, the B-score result was “inactive”.
On to `C=CCN1C(=NC(=O)COc2ccccc2)SC2CS(=O)(=O)CC21` (configuration not stated), for which the B-score entry is “inactive”.
Under `Cc1ccc(CNC(=O)c2ccccc2CCc2ccccc2)cc1` stands “inactive”; under `COc1ccc(CC(NC(C)=O)C(=O)NC2CCN(C(=O)C3CC3)CC2)cc1OC` (configuration not stated), “inactive”; under `CCOc1cc(-c2conc2N)cc(OCC)c1OCC`, “inactive”.
For `CCOc1ccc(S(=O)(=O)N2CCCCCC2)c2ccccc12`, the B-score entry was “inactive”.
With `COCC1CCN(C(=O)C2CCC(=O)N(Cc3cccc(C(F)(F)F)c3)C2)CC1` (configuration not stated), the B-score result is “inactive”.
The same measure for `COc1ccc(CN2CCC(c3nc4ccc(Cl)cc4[nH]3)CC2)cc1`: “inactive”.
Turning to `CC(O)c1ccc(OCCN(C)c2ccccn2)cc1` (configuration not stated), the B-score result is “inactive”.
The same measure for `COc1cccc2c1CCC(NC(C)=O)C2=O` (configuration not stated): “inactive”; for `Cc1cc(/C=N/n2cnnc2)c(C)n1-c1ccc2ncccc2c1`: “inactive”.
The same measure for `CCN(CC)CCNCc1ccc(OCc2ccc(Cl)nc2)c(OC)c1`: “inactive”; for `CCOC1CCCCC1NS(=O)(=O)c1ccc(Cl)cc1` (configuration not stated): “inactive”; for `O=C(Nc1ccccc1Cl)c1ccccc1S(=O)(=O)c1ccccc1[N+](=O)[O-]`: “inactive”.
With `CCOC(=O)/C(N=Nc1cc(C(=O)O)cc(C(=O)O)c1)=C(\O)CCl`, the B-score result was “inactive”.
Under `O=C(NCCNc1ccccc1[N+](=O)[O-])c1ccccc1F` stands “inactive”; under `CCCCn1c(N)c(N(CCOC)C(=O)c2cccc(OCc3ccccc3)c2)c(=O)[nH]c1=O`, “inactive”.
As to `COc1ccc2[nH]c(=O)c(CNc3ccc(C)c(C)c3)cc2c1`, the B-score result was “inactive”.
For the compound `FC(F)(F)c1cccc(-c2cc3ccccc3nc2N2CCCC2)c1`, the B-score entry was “inactive”.
The same measure for `CCOC(=O)C1=C(O)/C(=C/c2cc(C)n(-c3ccccc3)c2C)N=C1C`: “inactive”; for `CCO/C=C1\C(=O)N(c2ccc(OCC)cc2)C(=O)c2ccccc21`: “inactive”; for `COc1ccc(NC(=O)c2oc3ccc(S(=O)(=O)N4CCOCC4)cc3c2C)cc1`: “inactive”.
The same measure for `O=C(CSc1nnc(Cn2cnc3ccccc32)o1)c1ccccc1`: “inactive”; for `CCC(C(=O)OCC(=O)Nc1ccccc1-c1ccccc1)c1ccccc1` (configuration not stated): “inactive”; for `Cc1c(S(=O)(=O)NC(C)c2ccccc2)c(=O)n(C)c(=O)n1C` (configuration not stated): “inactive”.
For `CN1C(CC(=O)Nc2ccc(Br)cc2)c2ccccc2CC1(C)C` (configuration not stated), the B-score entry was “inactive”.
For `O=C(CN1C(=O)NC2(CCCCC2)C1=O)NCCc1c[nH]c2ccccc12`, the B-score entry was “inactive”.
For `CCCN(CCc1ccccc1)C1CCc2c(O)cccc2C1` (configuration not stated), the B-score is 16.8 (active).
In the case of `O=C(NCc1ccccc1)C(c1ccco1)N(C(=O)c1csnn1)c1ccccc1F` (configuration not stated), the B-score result is “inactive”.
`CC(=O)Nc1ccc(CN2CCC(Oc3ccc(C(=O)N4CCCC4)cc3)CC2)cc1`: the B-score entry is “inactive”.
Regarding `O=S(=O)(NC(=S)Nc1ccccc1)c1ccc(F)cc1`, the B-score entry was “inactive”.
`CCc1ccc(C2C(C#N)=C(N)N(N3CCOCC3)C3=C2C(=O)CC(C)(C)C3)s1` (configuration not stated): the B-score entry was “inactive”.
`O=C1C2C3C=CC(C4CC34)C2C(=O)N1/N=C/c1ccc(-c2ccccc2[N+](=O)[O-])o1` (configuration not stated): the B-score entry was “inactive”.
Take `COC(=O)[C@@H](Cc1ccccc1)NC(=O)NCCc1ccccc1`: the B-score result was “inactive”.
For the compound `CC(=O)c1ccc(N2CCN(S(=O)(=O)c3c(C)[nH]c(=O)[nH]c3=O)CC2)cc1`, the B-score result was “inactive”.
On to `CCOc1ccc(NC(=O)C2CCN(C(=O)N3CCOc4ccccc43)CC2)cc1`, for which the B-score result was “inactive”.
